Compound activity from PubChem.
TGFb inhibitor: qHTS for Inhibitors of TGF-b. actives 1.2% (n = 410,000). AID 588855, 2011. Potency, µM (series often up to 46.1 µM), hits mostly inhibitors. HepG2 CAGA-GFP TGF-b/SMAD3 reporter, GFP fluorescence, 18 h; TGF-beta stimulated, 500 pg/mL final; note: nearly all actives have a fitted effect of over 65% in size
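Cell-based qHTS in HEPG2 carrying a CAGA-GFP Smad reporter; compounds added before 500 pg/mL final TGF-beta, 18 h incubation at 37 degrees C, GFP fluorescence quantified per cell by imaging cytometry.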
Giardia kill: Small Molecules that selectively kill Giardia lamblia: qHTS; Giardia lamblia trophozoite viability; activity change, % at 7.66 µM, hits read low; actives 0.15% (n = 340,000); in the data active = activity change below about -80%; inconclusive = between about -30% and that limit;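 note: parasites exposed to compound for two days anaerobically before the ATP read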
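Anaerobic 48 hrs incubation at 37 deg C of 100 trophozoites/well with test compounds; ATPLite 1-Step luminescence, 15-30 min RT, reports cellular ATP as viability.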
HepG2 tox: qHTS for Inhibitors of TGF-b: Cytotox Counterscreen | Potency, µM (highest dose often 46.1 µM), hits mostly cytotoxic | actives 0.76% (n = 410,000) | HepG2 CAGA-GFP viability, ATP luminescence, 18 h
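HepG2 CAGA-GFP cells (1000/well, DMEM with 1% FBS) received compound, then TGF-beta at 500 pg/mL final, and were incubated 18 hours at 37 degrees C. Viability was read by CellTiter-Glo luminescence. Media-only wells were set as complete cell-killing and DMSO as no toxicity.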
HT1080-NT tox: qHTS for induction of synthetic lethality in tumor cells producing 2HG: qHTS for the HT-1080-NT fibrosarcoma cell line | Potency, µM (titrated, usually from 46.1 µM), most hits filed as cytotoxic | HT-1080-NT fibrosarcoma viability, CellTiter-Glo ATP luminescence, 48 h | actives 1.6% (n = 360,000) | AID 686970, 2013;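 note: NT is the 2HG producing partner of a matched IDH1 knockdown line; nearly all actives have a fitted effect of over 55% in size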
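Toxicity toward the 2HG-producing NT line was scored as %Activity, normalised to DMSO and no-cell wells, from CellTiter-Glo luminescence after 48 hours' treatment.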
HT1080 IDH1KD tx: qHTS for induction of synthetic lethality in tumor cells producing 2HG: qHTS for the HT-1080-IDH1KD cell line; HT-1080 IDH1 knockdown viability, ATP luminescence, 48 h; Potency, µM (titrated, usually from 46.1 µM), hits mostly cytotoxic; actives 2% (n = 360,000); AID 686971, 2013
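Luminescent ATP read-out (CellTiter-Glo, 10 min at room temperature) after 48 h compound exposure at 37 °C gave viability of IDH1-knockdown HT-1080 cells. Activity was normalised to DMSO and cell-free wells, then fitted as concentration-response curves.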
IL1B secr inh: qHTS for Inhibitors of Inflammasome Signaling: IL-1-beta AlphaLISA Primary Screen | AID 743279, 2014 | THP-1 LPS/ATP IL-1B secretion, AlphaLISA, 16 h; active compounds read low | actives 4.7% (n = 360,000) | activity change, % at 57.5 µM; in the data active = activity change below about -50%; inconclusive = mostly about -30% to -49%
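THP-1 cells pretreated 1 hr with compounds (up to 57.5 uM final), then stimulated with LPS (250 ng/mL final) plus ATP (1.25 mM final); secreted IL-1B measured by AlphaLISA after 16 hr, decreased signal indicating inhibition.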
A number is an active result; 0 = inactive; ? = inconclusive; - = no result given; [ ] = another dose, or the depositor's remark. An excerpt weighted towards active compounds, which were near 6.5% of everything screened. Unless noted, calls come from the whole dose curve; as a rule, active = well fitted curve in the direction sought with a large enough effect; inconclusive = small, poorly fitted or top-dose-only effect, or another doubt; inactive = no such curve, though single readings can be large; an effect the other way counts as inactive or inconclusive.

SMILES | TGFb inhibitor | Giardia kill | HepG2 tox | HT1080-NT tox | HT1080 IDH1KD tx | IL1B secr inh
O=C(CSc1nc2ccccc2s1)NNC(=O)Nc1ccc(Cl)c(Cl)c1 | 0 | 0 | 0 | 0 | 0 | 0
COc1ccc(/C=N/Nc2nccnc2Cl)cc1 | 0 | 0 | 7.9µM | 10µM | 11µM | 0
CC(C)(C)CC(C)(C)NC(=O)CSCC(=O)Nc1ccc2ccccc2c1 | ? | 0 | 0 | 15.8µM | 0[9.24 µM] | -94.3
COc1ccc(CC(=O)Nc2ccccc2C(F)(F)F)cc1S(=O)(=O)N1CCOCC1 | 0 | - | 0 | 0 | 0 | 0
COc1ccc2[nH]c(=O)c(CN(CC3CCCO3)C(=O)Nc3ccccc3OC)cc2c1 (configuration not stated) | 0 | 0 | 0 | ? | ? | -61.7
CCOc1cc(C(=O)Nc2nnc(C)s2)cc(OCC)c1OCC | 0 | 0 | 0 | 0 | 0 | 0
O=C(CCN1C(=O)/C(=C/c2cccs2)SC1=S)Nc1ccc(O)cc1 | 0 | 0 | 0 | 0 | ? | 0
O=C1CC[C@@H](C(=O)O)N1 | 0 | 0 | 0 | 0 | 0 | 0
COc1ccc(CC2(CO)CCN(CC3=CC[C@H]4C[C@@H]3C4(C)C)CC2)cc1 | 0 | 0 | 0 | 0 | 0 | 0
COc1ccccc1/C=C/CN1CCCC(CO)(Cc2cccc(Cl)c2)C1 (configuration not stated) | ? | 0 | 0 | 26µM | 16µM | -70
Cc1cc[n+](C(C)C(=O)c2ccc(-c3ccccc3)cc2)cc1 (configuration not stated) | ? | 0 | 0 | 0 | ? | -58
C/C(=N\NC(=O)c1nn(C)cc1Br)c1cccc(NC(=O)c2ccncc2)c1 | 0 | 0 | 0 | 0 | 0 | 0
Cc1cc(C)c2nc(NNC(=O)c3ccc(S(=O)(=O)N4CCc5ccccc5C4)cc3)sc2c1 | ? | 0 | 0 | ? | 6.5µM | 0
CCN(Cc1ccccc1)S(=O)(=O)c1ccc(C(=O)N(CCCN(C)C)c2nc3c(C)c(C)ccc3s2)cc1 | ? | 0 | 0 | ? | 18.4µM | -84.0
CC(C)N1CCN(Cc2cnc(N3CCCC3)s2)CC1CCO (configuration not stated) | 0 | 0 | 0 | 0 | 0 | 0
CCc1ccc(Oc2ncnc(N)c2[N+](=O)[O-])cc1 | 0 | 0 | 0 | 0 | 0 | -86
Cc1ccc(C)c(OCCCC(=O)Nc2ccccc2C(N)=O)c1 | 0 | 0 | 0 | 0 | 0 | 0
COc1ccc(/C=C2\CCc3ccccc3C2=O)cc1OC | ? | 0 | 0 | 0 | 0 | 0
Cc1cc(C)c2c(n1)SCC(=O)N2CC(=O)NCCC1=CCCCC1 | ? | 0 | 0 | 0 | 0 | 0
Fc1ccc(CNCCC(Cc2ccccc2)c2ccco2)cc1 (configuration not stated) | ? | 0 | 0 | ? | 0 | -80
CC(C)(C)c1ccc(S(=O)(=O)N2CCN(C(=O)C3=COCCO3)CC2)cc1 | 0 | 0 | 0 | 0[9.24 µM] | 0 | 0
COc1cc(/C=N/NC(=S)NC2CC3CC2C2C=CCC32)ccc1O (configuration not stated) | ? | 0 | 0 | 18.4µM | ? | 0
O=C1CCCN1CCCNS(=O)(=O)c1ccccc1 | 0 | 0 | 0 | 0 | 0 | 0
COc1cc(COCC(O)CN2CCN(CCN3C(=O)c4cccc5cccc(c45)C3=O)CC2)cc(OC)c1OC (configuration not stated) | ? | 0 | 0 | 0 | 0 | ?
COc1ccccc1C(=O)Nc1ccc2c(c1)CN(C(=O)CSC)CC2 | 0 | 0 | 0 | 13µM | 10µM | 0
SMILES | TGFb inhibitor | Giardia kill | HepG2 tox | HT1080-NT tox | HT1080 IDH1KD tx | IL1B secr inh
Nc1c(C(=O)Nc2nc3ccccc3s2)sc2nc(-c3cccs3)ccc12 | 0 | 0 | 6.3µM | ? | 18µM | -114
CCn1c(=N)n(CC(O)COc2ccccc2)c2ccccc21 (configuration not stated) | 0 | - | 0 | - | - | -
CN1C(=O)/C(=C\c2ccccc2F)Sc2ccc(C(=O)NC3CCN(Cc4ccccc4)CC3)cc21 | ? | 0 | 0 | 21µM | 16µM | 0
COC(=O)c1ccc(NC(=O)CN(Cc2ccccc2)S(=O)(=O)c2ccc(Cl)cc2)cc1 | 17.8µM | - | 0 | - | - | -
Cc1ccc(OCC(=O)NNC(=O)c2ccc(NC(=O)C3CC3)cc2)c(C)c1 | 0 | 0 | 0 | 0 | 0 | 0
O=[N+]([O-])c1ccc(-c2nnc(-c3ccccc3)c(NCCCO)n2)cc1 | 0 | 0 | 0 | 0 | 0 | 0
CCOc1ccc(C(=O)Nc2ccc(C(=O)OCc3cc(=O)n4c(C)csc4n3)cc2)cc1 | 22µM | - | 0 | - | - | -
Cc1ccc(NC2=C(N3CCCCC3)C(=O)c3ccccc3C2=O)cc1 | ? | 0 | 0 | ? | ? | -68
COc1ccccc1N(C)S(=O)(=O)c1ccc(C)c(C(=O)NCc2ccccn2)c1 | 0 | 0 | 0 | 0 | 0 | 0
COc1ccc(CN(C)C(=O)COC(=O)c2cc([N+](=O)[O-])ccc2N2CCCC2)c(OC)c1OC | 0 | 0 | 0 | 0 | 0 | 0
COc1ccc([C@H]2CC(=O)C=C(c3cc(C=O)ccc3OC)C2)cc1 | ? | 0 | 0 | ? | 14.6µM | 0
COc1ccc(/C=N/N=C/c2ccc(OC)c(OC)c2)cc1OC | 0 | 0 | 0 | 0 | 0 | 0
CCC(C)(C)c1ccc(OCCCC[n+]2ccccc2)c(C(C)(C)CC)c1 | ? | 0 | 0 | 16.4µM | ? | 0
O=[N+]([O-])c1ccc(CN2CCN(c3ccccc3)CC2)o1 | 0 | -92 | 0 | 0 | 0 | 0
CC(C)CN(c1ccccc1)S(=O)(=O)c1nnc(NC(=O)c2ccco2)s1 | ? | 0 | 0 | 0 | 0 | 0
CCC(C(=O)NCc1ccccc1)n1nc(C)c2sc3ccccc3c2c1=O (configuration not stated) | 0 | - | 0 | - | - | -
COc1ccccc1CN(Cc1nc2ccccc2c(=O)[nH]1)C(=O)Nc1ccc(C)cc1 | 0 | 0 | 0 | 0 | 0 | 0
CC(=O)c1sc(NC(=O)C2CC(=O)N(Cc3ccco3)C2)nc1-c1ccccc1 (configuration not stated) | 0 | 0 | 0 | 0 | 0 | -95
Cc1noc(C)c1CSc1nc2ccccc2nc1NS(=O)(=O)c1ccc(Cl)cc1 | 7.9µM | 0 | 0 | ? | ? | 0
Cc1cc(C)cc(Nc2ccc3nonc3c2[N+](=O)[O-])c1 | 0 | 0 | 0 | 0 | 0 | 0
CNc1cc(C)nc(-n2nc(C)cc2C)n1 | 0 | 0 | 0 | 0 | 0 | 0
Nc1cc(S(=O)(=O)Nc2ccc(Br)cc2)ccc1Cl | ? | 0 | 11µM | 0 | ? | -69
CCN(CC)CCn1c2c(c(SCC(=O)Nc3cccc4ccccc34)nc1=O)CCCC2 | 0 | 0 | 0 | 0 | 0 | -66
